Five compounds from PubChem BioAssay can be followed below.

Structures are written as SMILES. Active and inactive are the calls of the source.

Experiment [1] in a line: small molecules captured by biotinylated probe aFSTL3 – biochemical, small-molecule microarray, fluorescence 635/667, stem cell growth factor project, primary screen (AID 1064).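 Further: measures binding of the biotinylated anti-FSTL3 antibody to printed compounds.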 Particulars: higher = more signal.
Experiment [2] can be described thus: binders from COS7 lysate, DM2A8 probe, primary screen, torsin A project, cell lysate, small-molecule microarray, fluorescence 635/667 (AID 1065). The conditions noted are these: higher = more signal, COS7 lysate expressing mutant human TOR1A.
The nature of experiment [3]: small molecules captured by biotinylated probe aFGF2 – biochemical, small-molecule microarray, fluorescence 635/667, stem cell growth factor project, primary screen (AID 1067).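 Further: measures binding of biotinylated aFGF2 protein to printed compounds on slides; z-score merges feature fluorescence and signal-to-noise across triplicate slides.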 Particulars: higher = more signal.
Experiment [4] in a line: small molecules captured by biotinylated probe aFGF10 – biochemical, small-molecule microarray, fluorescence 635/667, stem cell growth factor project, primary screen (AID 1071).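 Further: score merges 667 nm spot intensity and signal to noise from triplicate slides.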 The conditions noted are these: higher = more signal.
In experiment [5] the target is Neurogenic locus notch homolog protein 2 (Homo sapiens) (UniProt Q04721). Nature of the experiment: small molecules binding Notch2 protein – biochemical, small-molecule microarray, 635 nm fluorescence, stem cell growth factors, primary screen (AID 1073). The conditions noted are these: higher = more signal.
In experiment [6] the target is Pro-neuregulin-1, membrane-bound isoform (Homo sapiens) (UniProt Q02297). Nature of the experiment: small molecules binding neuregulin-1 protein – biochemical, small-molecule microarray, fluorescence 635/667, psychiatric disease protein project, primary screen (AID 1075).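 Further: score combines 667 nm spot fluorescence with signal to noise.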 Particulars: NRG1 binding, 635 nm fluorescence, higher = more signal.
Experiment [7] concerns Neuregulin-1 EGF-like domain. As to the kind of experiment: small molecules binding NRG1 EGF domain – biochemical, small-molecule microarray, 635 nm fluorescence, primary screen (AID 1081).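 Further: binding of the protein to compounds printed on small-molecule microarray slides.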 The conditions noted are these: higher = more signal.
Experiment [8] can be described thus: FRG1 expression reporter modulators in myotubes – cell-based, C2C12 myotubes, firefly/Renilla luciferase, luminescence, FRG1 inhibition for FSHD, primary screen (AID 1084). Particulars: FRG1 promoter luciferase, higher = more signal, called active from +8 up or from −8 down.
Experiment [9] is described as follows: small molecules captured by biotinylated probe aFST – biochemical, small-molecule microarray, fluorescence 635/667, stem cell growth factor project, primary screen (AID 1086).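 Further: score merges 667 nm fluorescence with signal-to-noise of each printed compound spot.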 The conditions noted are these: higher = more signal.
Experiment [10] can be described thus: binders of probe aHhip on microarray, primary screen, stem cell growth factor project, biochemical, small-molecule microarray, fluorescence 635/667 (AID 1087).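 Further: score merges spot fluorescence at 667nm with spot signal to noise ratio.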 The conditions noted are these: higher = more signal.
In experiment [11] the test system is PRMT1 (protein arginine N-methyltransferase 1). As to the kind of experiment: small molecules binding arginine methyltransferase PRMT1 – biochemical, small-molecule microarray, 635 nm fluorescence, primary screen (AID 1088).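 Further: binding of Prmt1 protein to compounds spotted on small-molecule microarray slides.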 The conditions noted are these: higher = more signal.
Experiment [12] is described as follows: growth effects on S. cerevisiae YJM789 – YJM789 clinical isolate, OD600, 24 h, basal, primary screen (AID 1089).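 Further: growth of clinical yeast isolate S. cerevisiae YJM 789 seeded 1000 cells per well; test concentration not given here.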 The conditions noted are these: higher = more signal, called active from +8 up or from −8 down.
Experiment [13] is described as follows: S. pombe growth modifiers, basal conditions – strain 972, OD600, 24 h, no modulator, primary screen (AID 1090).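 Further: basal condition with compound alone and no growth modifier present; test concentration not given here.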 Particulars: S. pombe 972 growth, higher = more signal, called active from +8 up or from −8 down.
The nature of experiment [14]: budding yeast growth modifiers under rapamycin – strain BY4716, OD600, 96 h, primary screen (AID 1091). Further: test concentration not given here. The conditions noted are these: S. cerevisiae BY4716 + rapamycin, higher = more signal, called active from +8 up or from −8 down.
The target of experiment [15] is Torsin-1A-interacting protein 2 (Homo sapiens) (UniProt Q8NFQ8). As to the kind of experiment: small molecules binding lysate-expressed LULL1 – cell lysate, human LULL1 lysate, 635/667 nm fluorescence, primary screen (AID 1092).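 Further: probe is lysate of COS7 cells overexpressing human LULL1; score merges per-feature 667 nm fluorescence with signal-to-noise.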 Particulars: small-molecule microarray, hLULL1 lysate binding, 635 nm fluorescence; higher = more signal.
Experiment [16] can be described thus: optical density change of DRC41 E. coli – strain DRC41, OD650, 24 h, E. coli filamentation project, primary screen (AID 1093).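 Further: MC1000 strain lacking acrAB efflux and sulA so SOS filamentation is blocked; test concentration not given here.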 The conditions noted are these: E. coli DRC41 growth, higher = more signal, called active from +8 up or from −8 down.
A short description of experiment [17]: probe aLefty2 binding to arrayed compounds – biochemical, biotinylated probe, 635/667 nm fluorescence, primary screen (AID 1094).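 Further: score merges spot fluorescence near 667 nm with spot signal-to-noise ratio.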 The conditions noted are these: small-molecule microarray, higher = more signal.
Experiment [18] deals with Noggin (protein binding on small-molecule microarray). Nature of the experiment: small molecules binding Noggin protein – biochemical, 635/667 nm fluorescence, primary screen (AID 1095).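 Further: score merges 667 nm feature fluorescence with signal to noise over triplicate slides.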 Particulars: 635 nm fluorescence, higher = more signal.
Experiment [19] concerns the target Neurogenic locus notch homolog protein 3 (Homo sapiens) (UniProt Q9UM47). Nature of the experiment: small molecules binding NOTCH3 protein – biochemical, 635/667 nm fluorescence, primary screen (AID 1096). Particulars: small-molecule microarray, 635 nm fluorescence, higher = more signal.
Experiment [20] is described as follows: probe aEGFR binding to arrayed compounds – biochemical, biotinylated probe, 635/667 nm fluorescence, primary screen (AID 1097).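 Further: probe is a biotinylated anti-EGFR antibody binding compounds printed on slides; score combines fluorescence near 667 nm and signal to noise of each spot.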 Particulars: small-molecule microarray, higher = more signal.

Neurogenic locus notch homolog protein 3 (Homo sapiens), sequence (Q9UM47 whole entry, looked up): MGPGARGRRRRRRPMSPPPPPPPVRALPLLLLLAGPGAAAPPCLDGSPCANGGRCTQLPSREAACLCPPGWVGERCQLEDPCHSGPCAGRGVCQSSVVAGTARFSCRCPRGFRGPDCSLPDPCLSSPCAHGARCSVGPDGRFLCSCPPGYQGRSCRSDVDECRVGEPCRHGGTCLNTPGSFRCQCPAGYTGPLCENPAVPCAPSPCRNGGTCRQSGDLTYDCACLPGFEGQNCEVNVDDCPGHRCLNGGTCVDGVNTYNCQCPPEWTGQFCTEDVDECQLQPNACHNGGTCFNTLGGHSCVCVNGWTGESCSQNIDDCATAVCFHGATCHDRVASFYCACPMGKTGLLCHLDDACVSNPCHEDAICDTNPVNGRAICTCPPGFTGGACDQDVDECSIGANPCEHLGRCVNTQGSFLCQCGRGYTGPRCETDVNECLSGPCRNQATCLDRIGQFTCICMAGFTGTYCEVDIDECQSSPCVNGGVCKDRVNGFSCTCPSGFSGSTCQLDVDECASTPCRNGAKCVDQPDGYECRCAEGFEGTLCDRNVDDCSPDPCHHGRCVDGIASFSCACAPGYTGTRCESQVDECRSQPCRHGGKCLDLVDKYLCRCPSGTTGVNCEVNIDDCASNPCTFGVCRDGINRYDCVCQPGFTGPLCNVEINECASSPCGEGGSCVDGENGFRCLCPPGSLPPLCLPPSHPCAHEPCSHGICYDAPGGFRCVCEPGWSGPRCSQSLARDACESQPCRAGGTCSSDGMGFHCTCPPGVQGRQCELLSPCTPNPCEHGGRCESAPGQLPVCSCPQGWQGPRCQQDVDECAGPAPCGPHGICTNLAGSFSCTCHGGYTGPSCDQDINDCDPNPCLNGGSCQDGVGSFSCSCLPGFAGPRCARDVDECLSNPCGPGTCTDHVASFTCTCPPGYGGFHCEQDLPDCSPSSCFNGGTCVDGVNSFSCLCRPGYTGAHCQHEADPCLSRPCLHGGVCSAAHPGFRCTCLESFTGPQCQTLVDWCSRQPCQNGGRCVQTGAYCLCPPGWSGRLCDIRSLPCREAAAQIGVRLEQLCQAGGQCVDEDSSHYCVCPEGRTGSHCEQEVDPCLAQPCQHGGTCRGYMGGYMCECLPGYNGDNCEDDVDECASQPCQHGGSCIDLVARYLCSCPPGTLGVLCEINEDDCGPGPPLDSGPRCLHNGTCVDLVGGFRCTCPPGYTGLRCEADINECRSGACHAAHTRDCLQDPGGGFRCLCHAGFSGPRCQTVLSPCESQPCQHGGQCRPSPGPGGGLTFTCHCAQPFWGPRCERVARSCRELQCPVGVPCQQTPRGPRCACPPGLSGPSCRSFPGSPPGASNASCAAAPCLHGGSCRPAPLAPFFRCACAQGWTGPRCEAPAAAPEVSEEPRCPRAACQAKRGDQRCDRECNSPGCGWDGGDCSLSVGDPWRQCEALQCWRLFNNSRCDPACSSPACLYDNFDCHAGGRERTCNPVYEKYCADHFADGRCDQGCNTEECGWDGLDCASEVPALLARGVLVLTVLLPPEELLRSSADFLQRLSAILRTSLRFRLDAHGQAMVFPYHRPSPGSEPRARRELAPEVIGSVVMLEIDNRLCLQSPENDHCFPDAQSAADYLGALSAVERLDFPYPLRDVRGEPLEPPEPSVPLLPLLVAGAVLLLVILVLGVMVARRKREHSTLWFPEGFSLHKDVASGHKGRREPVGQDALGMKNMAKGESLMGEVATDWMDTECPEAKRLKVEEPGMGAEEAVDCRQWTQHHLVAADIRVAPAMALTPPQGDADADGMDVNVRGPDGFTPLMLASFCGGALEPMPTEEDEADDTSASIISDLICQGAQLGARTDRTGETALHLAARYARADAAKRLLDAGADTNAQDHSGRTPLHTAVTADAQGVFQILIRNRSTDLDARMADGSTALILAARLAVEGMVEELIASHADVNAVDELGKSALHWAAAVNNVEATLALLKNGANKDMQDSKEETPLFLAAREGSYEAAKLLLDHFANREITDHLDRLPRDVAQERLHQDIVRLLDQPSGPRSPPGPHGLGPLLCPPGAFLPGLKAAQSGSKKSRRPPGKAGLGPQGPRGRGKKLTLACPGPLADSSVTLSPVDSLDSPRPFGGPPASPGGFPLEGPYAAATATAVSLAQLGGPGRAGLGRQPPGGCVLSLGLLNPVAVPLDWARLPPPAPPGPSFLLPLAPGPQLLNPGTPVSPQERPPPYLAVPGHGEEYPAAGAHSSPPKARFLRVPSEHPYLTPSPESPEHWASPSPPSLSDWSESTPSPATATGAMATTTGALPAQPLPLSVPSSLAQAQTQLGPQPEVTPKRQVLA
Neurogenic locus notch homolog protein 2 (Homo sapiens), sequence (Q04721 whole entry, looked up, canonical isoform): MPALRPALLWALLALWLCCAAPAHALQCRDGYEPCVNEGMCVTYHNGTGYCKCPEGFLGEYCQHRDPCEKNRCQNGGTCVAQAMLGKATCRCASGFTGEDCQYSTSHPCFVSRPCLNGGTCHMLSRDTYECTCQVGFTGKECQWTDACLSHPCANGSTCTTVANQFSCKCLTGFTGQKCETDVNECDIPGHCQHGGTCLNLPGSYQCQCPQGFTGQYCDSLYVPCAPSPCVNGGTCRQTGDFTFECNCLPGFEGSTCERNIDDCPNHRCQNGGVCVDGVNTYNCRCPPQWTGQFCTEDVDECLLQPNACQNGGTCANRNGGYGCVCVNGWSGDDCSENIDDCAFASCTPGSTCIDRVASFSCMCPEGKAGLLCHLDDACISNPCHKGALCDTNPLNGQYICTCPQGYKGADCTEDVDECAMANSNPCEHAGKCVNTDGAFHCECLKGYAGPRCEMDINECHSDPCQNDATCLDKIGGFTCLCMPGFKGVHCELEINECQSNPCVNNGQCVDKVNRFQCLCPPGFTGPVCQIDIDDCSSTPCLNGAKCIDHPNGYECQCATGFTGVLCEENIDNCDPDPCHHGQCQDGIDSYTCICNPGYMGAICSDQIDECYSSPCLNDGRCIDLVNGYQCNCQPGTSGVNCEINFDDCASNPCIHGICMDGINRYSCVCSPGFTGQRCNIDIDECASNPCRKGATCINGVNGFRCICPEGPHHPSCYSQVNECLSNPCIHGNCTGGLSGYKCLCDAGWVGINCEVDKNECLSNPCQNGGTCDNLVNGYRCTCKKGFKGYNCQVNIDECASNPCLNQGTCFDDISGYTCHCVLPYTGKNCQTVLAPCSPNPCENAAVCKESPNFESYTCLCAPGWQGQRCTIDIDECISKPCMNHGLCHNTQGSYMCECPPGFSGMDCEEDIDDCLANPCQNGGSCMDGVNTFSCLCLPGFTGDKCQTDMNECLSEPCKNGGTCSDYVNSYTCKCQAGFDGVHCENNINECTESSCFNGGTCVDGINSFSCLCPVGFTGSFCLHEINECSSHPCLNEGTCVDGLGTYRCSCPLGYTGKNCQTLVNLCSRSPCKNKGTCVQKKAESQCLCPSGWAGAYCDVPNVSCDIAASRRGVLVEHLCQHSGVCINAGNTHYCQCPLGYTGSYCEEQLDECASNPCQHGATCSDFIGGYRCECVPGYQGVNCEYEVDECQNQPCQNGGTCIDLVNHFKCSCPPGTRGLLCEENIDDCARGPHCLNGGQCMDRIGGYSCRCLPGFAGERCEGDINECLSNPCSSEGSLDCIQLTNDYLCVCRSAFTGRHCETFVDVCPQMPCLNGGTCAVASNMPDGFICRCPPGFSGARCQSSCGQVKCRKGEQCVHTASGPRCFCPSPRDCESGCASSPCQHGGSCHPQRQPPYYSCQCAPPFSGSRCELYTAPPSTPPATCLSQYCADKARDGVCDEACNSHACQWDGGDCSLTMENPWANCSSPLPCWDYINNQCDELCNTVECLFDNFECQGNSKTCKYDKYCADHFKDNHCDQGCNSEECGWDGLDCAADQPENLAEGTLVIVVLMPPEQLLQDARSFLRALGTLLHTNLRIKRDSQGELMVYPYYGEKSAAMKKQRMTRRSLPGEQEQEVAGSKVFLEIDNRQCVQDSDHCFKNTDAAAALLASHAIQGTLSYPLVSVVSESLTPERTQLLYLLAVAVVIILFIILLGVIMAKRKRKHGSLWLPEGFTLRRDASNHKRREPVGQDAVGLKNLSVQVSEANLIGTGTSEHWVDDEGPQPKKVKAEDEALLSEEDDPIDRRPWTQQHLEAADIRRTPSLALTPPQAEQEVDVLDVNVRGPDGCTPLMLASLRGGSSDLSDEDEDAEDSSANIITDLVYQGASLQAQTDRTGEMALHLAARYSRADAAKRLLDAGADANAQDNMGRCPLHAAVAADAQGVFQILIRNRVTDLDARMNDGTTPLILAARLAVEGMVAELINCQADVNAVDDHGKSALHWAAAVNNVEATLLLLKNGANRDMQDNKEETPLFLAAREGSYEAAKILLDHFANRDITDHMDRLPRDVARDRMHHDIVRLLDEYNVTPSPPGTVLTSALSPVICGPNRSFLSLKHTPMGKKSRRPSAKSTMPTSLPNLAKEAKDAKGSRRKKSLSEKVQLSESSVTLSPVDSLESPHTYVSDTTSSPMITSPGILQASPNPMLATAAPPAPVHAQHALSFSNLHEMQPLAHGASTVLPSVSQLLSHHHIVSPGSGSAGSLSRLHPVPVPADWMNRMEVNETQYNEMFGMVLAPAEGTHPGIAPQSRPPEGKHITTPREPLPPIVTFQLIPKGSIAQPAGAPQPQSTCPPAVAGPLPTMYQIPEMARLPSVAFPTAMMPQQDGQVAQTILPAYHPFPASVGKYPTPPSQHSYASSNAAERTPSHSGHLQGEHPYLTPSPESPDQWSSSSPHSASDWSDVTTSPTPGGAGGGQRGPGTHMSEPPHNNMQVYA

Take `C=CCC(OC(C)=O)[C@@H]1[C@@H](N(Cc2cc3ccccc3o2)C(=O)c2ccc(C)cc2)c2cc(OCCCO)ccc2N1C(=O)Cc1ccc2ccccc2c1` (stereo not given in full): the composite z-score in experiment [1] is 0.222; in experiment [2], -0.603; in experiment [3], 0.0755; in experiment [4], 0.113; in experiment [5], -0.242; in experiment [6], -0.0075. Also, the composite z-score in experiment [7] was -0.345; in experiment [9] it was 0.292; in [10], 0.107; in experiment [11], -0.208; in experiment [15], 0.0257; in experiment [17], 0.18. In addition, the results for the composite z-score in experiment [18], in [19] and in [20] were 1.81, -0.725 and -0.094, respectively. Further, the z-score is -0.286 (inactive) in experiment [8]; 0.627 (inactive) in experiment [12]; -0.423 (inactive) in experiment [13]; 0.469 (inactive) in experiment [14]; 2.18 (inactive) in [16].

For `C=CCOC(=O)[C@H]1[C@@H]2C(=O)O[C@@H](c3ccccc3)[C@@H](c3ccccc3)N2[C@@H](c2ccc(OCCOC(=O)[C@H]3C[C@H]4C(=O)N[C@@H](Cc5ccccc5)C(=O)N4[C@H]3c3ccc(O)cc3)cc2)[C@]12C(=O)Nc1ccc(I)cc12`, the composite z-score in experiment [1] was 0.558; in [2], 0.412; in [3] it was -0.0093; in experiment [4], 0.979; in experiment [5], 0.779; in experiment [6] it was 0.932. In addition, the composite z-score in experiment [7] is 1.21; in [9] it was 2.17; in [10] it was -0.582; in [11] it was 1.55; in experiment [15], 2.39; in experiment [17] it was -0.0267. For the same compound, the composite z-score in [18] is 1.69; in [19], 1.05; in experiment [20], -0.118. For the same compound, the z-score was 0.808 (inactive) in experiment [8]; 0.827 (inactive) in [12]; 1.36 (inactive) in experiment [13]; 3.95 (inactive) in [14]; -0.305 (inactive) in experiment [16].

Consider `COCCCNC(=O)[C@@]1(Sc2ccc(C)cc2)CC(=O)N(Cc2cc(C(F)(F)F)cc(C(F)(F)F)c2)[C@@H]1c1ccc(CO)cc1`, for which the composite z-score was 0.0028 in [1]; 0.525 in [2]; -0.144 in [3]; -0.29 in [4]; 0.0762 in experiment [5]; 1.22 in experiment [6]. Moreover, the composite z-score in experiment [7] was 0.875; in experiment [9] it was -0.168; in [10] it was 0.213; in experiment [11] it was 1.54; in experiment [15], 1.46; in experiment [17], -0.0927. The results for the composite z-score in experiment [18], in [19] and in experiment [20] were 1.6, 0.715 and -0.0531, respectively. Also, the z-score in experiment [8] is -0.42 (inactive); in experiment [12], -0.157 (inactive); in [13] it was -1.51 (inactive); in experiment [14], -1.11 (inactive); in [16], -0.296 (inactive).

`[N-]=[N+]=Nc1ccccc1[C@@H]1OC(c2ccc(OCCCO)cc2)=N[C@]1(CCS(=O)(=O)c1ccccc1)C(=O)NCCN1CCOCC1`: the composite z-score in experiment [1] worked out at 0.483; in experiment [2], 1.88; in experiment [3], 0.0315; in experiment [4], 0.664; in experiment [5], 1.58; in [6] it was 0.806. For the same compound, the composite z-score turned out to be 1.25 in experiment [7]; 0.925 in experiment [9]; 0.417 in experiment [10]; 1.55 in experiment [11]; 3.15 in [15]; 0.383 in experiment [17]. Further, the composite z-score in [18] was 0.038; in experiment [19], 0.808; in [20], 0.354. Besides, the z-score was 1.2 (inactive) in experiment [8]; -0.564 (inactive) in experiment [12]; -0.727 (inactive) in experiment [13]; 0.519 (inactive) in experiment [14]; 0.0992 (inactive) in [16].

Take `Cc1ccc(S[C@]2(C(=O)NC(C)C)CC(=O)N(C3Cc4ccccc4C3)[C@@H]2c2ccc(CO)cc2I)cc1`: the composite z-score was 0.125 in experiment [1]; -0.869 in experiment [2]; -0.216 in [3]; -0.667 in experiment [4]; -0.853 in experiment [5]; 1.06 in experiment [6]. In addition, the composite z-score in experiment [7] was 0.381; in experiment [9], -0.654; in experiment [10], -0.858; in experiment [11] it was 0.871; in experiment [15] it was 3.32; in experiment [17] it was -0.0131. Further, the composite z-score was -0.0975 in experiment [18], -0.505 in experiment [19] and -0.37 in [20]. The z-score in experiment [8] is -1.85 (inactive); in [12], -0.801 (inactive); in [13] it was -2.68 (inactive); in experiment [14] it was -0.0369 (inactive); in [16], 0.733 (inactive).
